High-throughput results (PubChem)
A selection: hits, their analogues and other compounds. The true share with any hit is near 11%.
NIH3T3 tox – cytotoxic compounds in NIH 3T3 cells. NIH 3T3 viability, CellTiter-Glo ATP luminescence, 48-72 h. Potency, µM (highest dose often 96.7 µM), hits mostly inhibitors. 94,000 tested, 4.3% active. AID 1345082; further: nearly all actives have a fitted effect of over 55% in size
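NIH 3T3 cells at 400 cells/well received 23 nL of compound by pintool and were incubated 48 or 72 h at 37 °C. Viability was read as ATP-coupled CellTiter-Glo luminescence.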
HEK cytotox – kills HEK 293 cells; Potency, µM (highest dose often 115 µM), hits mostly inhibitors; AID 1345083; 94,000 tested, 6.6% active; HEK 293 viability, ATP luminescence (CellTiter-Glo), 48-72 h; further: nearly all actives have a fitted effect of over 60% in size
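Luminescence from cellular ATP, measured with CellTiter-Glo, indicates HEK 293 viability. Cells plated at 250 cells/well are treated with compound for 48 or 72 hr at 37 degree Celsius before reagent addition.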
hNpr1 antagonist – human Npr1 receptor antagonism. Potency, µM (top dose mostly 46.3 µM), hits mostly inhibitors. 76,000 tested, 1.6% active. HEK293 hNpr1 GloSensor cGMP, ANP-stimulated luminescence. P16066; calls by dose curve; further: nearly all actives have a fitted effect of over 60% in size
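Compound pre-incubated 30 min at room temperature on GloSensor-loaded HEK293 cells stably carrying hNpr1 and the pGS-40F cGMP biosensor. Stimulation uses hNppA at 0.1 nM final; luminescence is taken at baseline and 20 min post-agonist.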
FLuc inh – Photinus pyralis luciferase inhibition; P08659; purified P. pyralis luciferase, luminescence, biochemical; Potency, µM (titrated, usually from 115 µM), most hits filed as inhibitors; 76,000 tested, 2.5% active; further: nearly all actives have a fitted effect of over 65% in size
Target sequence (P08659 whole entry, looked up): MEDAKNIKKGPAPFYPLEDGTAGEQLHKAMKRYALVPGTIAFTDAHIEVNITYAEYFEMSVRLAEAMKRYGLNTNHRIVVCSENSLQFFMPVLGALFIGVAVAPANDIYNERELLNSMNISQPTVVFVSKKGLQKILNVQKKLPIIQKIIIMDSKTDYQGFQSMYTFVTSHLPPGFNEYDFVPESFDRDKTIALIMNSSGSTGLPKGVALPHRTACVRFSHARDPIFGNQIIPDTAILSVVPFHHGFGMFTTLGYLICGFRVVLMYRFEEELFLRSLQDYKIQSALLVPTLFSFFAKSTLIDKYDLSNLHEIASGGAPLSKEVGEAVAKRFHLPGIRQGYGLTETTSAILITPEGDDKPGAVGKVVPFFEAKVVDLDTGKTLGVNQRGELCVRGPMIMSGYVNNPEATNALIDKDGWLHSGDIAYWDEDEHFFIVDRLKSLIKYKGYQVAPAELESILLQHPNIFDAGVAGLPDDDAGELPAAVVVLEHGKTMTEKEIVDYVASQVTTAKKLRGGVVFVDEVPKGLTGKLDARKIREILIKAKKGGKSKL
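Cell-free enzyme assay, 10nM P. pyralis luciferase, luciferin and ATP each at 10uM. Inhibition profiled over a 6-point titration, read as luminescence.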
Of the large screens only hits and unclear results are named; the others gave an inactive call. Unless noted, the call rests on the fitted dose curve; in most records, active means well fitted curve in the direction sought with a large enough effect; inconclusive means small, poorly fitted or top-dose-only effect, or another doubt; inactive means no such curve, though single readings can be large; an effect the other way counts as inactive or inconclusive.

FC(F)(F)c1cccc(Nc2ncc(-c3cccnc3)c3c2OCC3)c1	NIH3T3 tox inconclusive, HEK cytotox inconclusive
COC(=O)[C@@H]1Cc2c([nH]c3ccccc23)[C@H]2C[C@@H](NC(C)C)C[C@@H](c3ccccc3)N21	NIH3T3 tox 40µM, HEK cytotox 35µM, FLuc inh inconclusive
Cc1ccc(-c2cccc(CN3CCCC3C(=O)NCc3cccc(C(F)(F)F)c3)c2)cc1Cl (centres undefined)	NIH3T3 tox 39.8µM, HEK cytotox 39.8µM (no result: hNpr1 antagonist, FLuc inh)
COCC1CN(C2CCC2)CC12CCN(C(=O)CCCc1ccccc1)CC2 (centres undefined)	NIH3T3 tox inconclusive, HEK cytotox 31.6µM (no result: hNpr1 antagonist, FLuc inh)
COc1ccc(NC(=O)Cn2c(C)cc3nc4n(c(=O)c32)CCCCC4)cc1Cl	NIH3T3 tox inconclusive, HEK cytotox inconclusive
O=C(C[C@@H]1CCNC[C@@H]1Cc1cc(COc2ccccc2)on1)Nc1ccccc1	NIH3T3 tox 32µM, HEK cytotox 40µM
Cc1cc(=O)n(CC(=O)Nc2ccc(C(C)C)cc2)c(N2CCN(c3ccccc3)CC2)n1	NIH3T3 tox 32µM, HEK cytotox inconclusive
Cc1nc(CN2C(=O)OC3(CCN(C(=O)CCc4ccccn4)CC3)C2(C)c2ccccc2)cs1 (centres undefined)	NIH3T3 tox inconclusive
O=C1CC(c2ccccc2)N(Cc2ccc(C(F)(F)F)cc2)CCCCCN1 (centres undefined)	NIH3T3 tox inconclusive, HEK cytotox inconclusive, hNpr1 antagonist inconclusive
COc1ccc2cc(C3CN(c4ncnc(C)c4C)CCO3)ccc2c1 (centres undefined)	NIH3T3 tox inconclusive, HEK cytotox inconclusive, hNpr1 antagonist 2.5µM, FLuc inh inconclusive
Cc1ccc(-c2ccccc2CN2CCC(C(=O)NCC(F)(F)F)CC2)cc1Cl	NIH3T3 tox inconclusive, HEK cytotox 50µM (no result: hNpr1 antagonist, FLuc inh)
Cn1ncc2c(C(=O)NCCCc3ccccc3)cc(-c3ccc([S+](C)(=O)[O-])cc3)nc21	NIH3T3 tox inconclusive, HEK cytotox 50µM (no result: hNpr1 antagonist, FLuc inh)
Cc1cc(C)cc(-c2ccc(CN3CCCC(NC(=O)Cc4cccc(Cl)c4)C3)cc2)c1 (centres undefined)	NIH3T3 tox inconclusive, HEK cytotox 25µM (no result: hNpr1 antagonist, FLuc inh)
O=C1NCCCCCCN(C(=O)CC2CCCCC2)[C@H]2CCCC[C@@H]12	HEK cytotox inconclusive
COc1ccc2[nH]cc(CCNC(=O)CCC[C@H]3NC[C@@H]4C[C@H]3CN(Cc3ccccc3)C4)c2c1	none
COc1ccc(C2Cn3cnc(C(=O)N4CCC(C(=O)Nc5cccc(Cl)c5)CC4)c3CO2)cc1 (centres undefined)	HEK cytotox inconclusive, FLuc inh 40µM
O=C(Nc1cccnc1)c1ccnc(-c2nnc3ccc(N4CCOCC4)nn23)c1	NIH3T3 tox 100µM
Cc1noc(C)c1Cn1cc2c3c(cccc31)[C@H](CC(C)C)N[C@H](C(=O)NCc1ccco1)C2	NIH3T3 tox 20µM, HEK cytotox inconclusive
O=C(NC1CCCCC1)N[C@H]1CO[C@H]2[C@@H]1OC[C@@H]2n1cc(-c2ccccn2)nn1	none
Cc1ccc(O)c(CN2CC[C@@H](c3ccc4ccccc4c3)[C@H](O)C2)n1	NIH3T3 tox inconclusive, HEK cytotox 45µM, hNpr1 antagonist inconclusive
CC(=O)Oc1c(-c2ccc(NC(=O)c3ccc4c(c3)OCO4)cc2)c(C2CC2)nn1-c1cccc(F)c1	NIH3T3 tox inconclusive
Cc1ccccc1NC(=O)Cc1c[nH]c2ncc(-c3cnn(C)c3)cc12	NIH3T3 tox 22µM, HEK cytotox inconclusive
O=C(NCCc1ccccn1)c1ccc(OC2CCNCC2)nc1	NIH3T3 tox inconclusive, HEK cytotox inconclusive, hNpr1 antagonist inconclusive, FLuc inh 7.94µM
COc1ccc(C(C)NC(=O)c2cc3c(n2C)CCN(Cc2ccccc2)C3)cc1OC (centres undefined)	HEK cytotox inconclusive
COc1cccc(C(=O)NC2CCCN(CCn3nc4n(c3=O)CCCC4)C2)c1 (centres undefined)	none (no result: hNpr1 antagonist, FLuc inh)
COCC(=O)N1c2ccccc2CC1c1noc(C(C)C)n1 (centres undefined)	FLuc inh 16µM
Cc1ccc(CN(C(=O)c2ccco2)c2ccc(CC(=O)N(C)Cc3ccccc3)cc2)cc1	NIH3T3 tox inconclusive, HEK cytotox 31.6µM
Cc1ccc(-c2cc3c(ccn3C)c(C(=O)NCc3cccnc3)n2)cn1	NIH3T3 tox 35.5µM, HEK cytotox inconclusive
CCn1ccc(C(=O)N2CC(Oc3ccc(-c4nc(-c5ccccc5)no4)cc3)C2)n1	NIH3T3 tox 39.8µM, HEK cytotox inconclusive, FLuc inh inconclusive
Cn1ccc2c(C(=O)NCc3cccnc3)nc(-c3cncnc3)cc21	NIH3T3 tox 44.7µM
CN(Cc1ccccc1)C(=O)c1coc(CN2CCN(c3ccccc3F)CC2)n1	HEK cytotox inconclusive
Cc1cc(F)ccc1-c1[nH]nc2ncc(-c3ccccc3)nc12	NIH3T3 tox inconclusive, HEK cytotox inconclusive
CN(C)c1cccc(NC(=O)Cc2c[nH]c3ncc(-c4cnn(C)c4)cc23)c1	NIH3T3 tox 32µM, HEK cytotox 71µM
CN(C)C[C@@H]1CN(C2CCOCC2)C[C@H]1NC(=O)c1cc2ccccc2[nH]1	NIH3T3 tox inconclusive, HEK cytotox 31.6µM
CC(C)(C)c1nnc2ccc(C(=O)NCC3CC3)cn12	none (no result: hNpr1 antagonist, FLuc inh)
CNC(=O)c1cc(C)nc2onc(C3CCN(C(=O)c4c(C)noc4C)C3)c12 (centres undefined)	none (no result: hNpr1 antagonist, FLuc inh)
O=C(Nc1ccccc1)Nc1ccc([C@@H](O)[C@H]2COCC(=O)N2Cc2ccc(F)cc2)cc1	NIH3T3 tox inconclusive, HEK cytotox 79µM, FLuc inh inconclusive
Cc1noc(C)c1[S+](=O)([O-])N1CCC2(C1)C(=O)N(CCc1ccccc1)c1ccccc12 (centres undefined)	NIH3T3 tox inconclusive, HEK cytotox inconclusive
COc1cccc(CN(C)C(C)c2cccs2)c1 (centres undefined)	none
COc1cccc(-c2cc(C3CCN(C(=O)NC4CCCC4)CC3)[nH]n2)c1	HEK cytotox inconclusive
COc1ccc(CC(=O)NC2CCCN(c3cc(-c4ccc(OC)cc4)[nH]n3)C2)cc1 (centres undefined)	none
O=C(c1ccc2ccccc2n1)N1CCC(Cc2ccc(CN3CCOCC3)cc2)CC1	NIH3T3 tox inconclusive, HEK cytotox 35µM (no result: hNpr1 antagonist, FLuc inh)
CC(C)c1ccc(S(=O)(=O)N(C)CC2CCOCC2)cc1	HEK cytotox inconclusive, hNpr1 antagonist inconclusive
Cc1c(C(C)NC(=O)C(=O)c2ccco2)cnn1-c1cccc2ccccc12 (centres undefined)	NIH3T3 tox inconclusive, HEK cytotox 45µM
CNC(=O)C1CCCN(Cc2cccc(-c3ccc(F)cc3F)c2)C1 (centres undefined)	NIH3T3 tox inconclusive, HEK cytotox 63µM (no result: hNpr1 antagonist, FLuc inh)
CC1(COc2ccc3[nH]ccc3c2)COc2ccc(C(=O)NCC3CCOCC3)cc2N1 (centres undefined)	HEK cytotox inconclusive
Cn1cccc1CN1CCCC2(C1)C(=NC1CCCC1)NC(=O)N2c1cccnc1 (centres undefined)	NIH3T3 tox inconclusive (no result: hNpr1 antagonist, FLuc inh)
O=C(COc1ccc(F)cc1)N1CCC(Oc2ncccc2C(=O)N2CCCCC2)C1 (centres undefined)	NIH3T3 tox inconclusive
Cn1ncc2c(C(=O)N3CCN(Cc4ccccc4)CC3)cc(-c3ccc(Cl)cc3Cl)nc21	NIH3T3 tox inconclusive, HEK cytotox 40µM (no result: hNpr1 antagonist, FLuc inh)
O=C([C@@H]1C[C@@H](c2ccc(F)cc2)N(Cc2ccccc2)C1)N1CCN(c2ccccn2)CC1	NIH3T3 tox inconclusive, HEK cytotox inconclusive, hNpr1 antagonist inconclusive
CC1=C[C@@H](CN(C)CCO)[C@H](C(C)C)C[C@H]1Cc1nnc(-c2ccccc2)o1	NIH3T3 tox inconclusive, HEK cytotox inconclusive
COC(=O)[C@@H]1Cc2c([nH]c3ccccc23)[C@@H]2C[C@@H](NCCCn3ccnc3)C[C@@H](c3ccc(F)c(F)c3)N12	NIH3T3 tox 28µM, HEK cytotox 25µM
COc1cccc(CC(=O)Nc2ccc3ncnc(N4CCCC4)c3c2)c1	NIH3T3 tox inconclusive, HEK cytotox inconclusive
